Records with an inconclusive call do not appear. Entries that show only a call come without a potency. Calls of active or inactive are those of the source. The call rests on the fitted dose curve; in most records, active means well fitted cell-killing curve with a large enough effect; inconclusive means small, poorly fitted or top-dose-only effect, or effect the other way; inactive means no such curve, though single readings can be large or run the other way.
Assay: Quantitative High-Throughput drug screen in 47 multiple myeloma cell lines against the NCATS MIPE library collection: KMM1_JCRB cell viability assay (AID 1918960); further: nearly all actives have a fitted effect of over 30% in size
Conditions: KMM1 myeloma viability, CellTiter-Glo ATP luminescence, 48 h; series mostly up to 45.8 µM
Description: PI: Beverly A. Mock Ph.D.
Laboratory of Cancer Biology and Genetics,
Center for Cancer Research, National Cancer Institute,
National Institute of Health, Bethesda, Maryland
Drug resistance and disease progression are common in multiple myeloma (MM) patients, underscoring the need for new therapeutic combinations. […] We hypothesized that effective combinations would reduce MYC expression and enhance p16 activity. […] These preclinical data identify potentially useful drug combinations for evaluation in drug-resistant MM and reveal potential mechanisms of combined drug sensitivity.
Described herein is the primary MIPE qHTS used to cherrypick compounds. Validated compounds were then further tested for potential synergistic activiy.
[1] Peat TJ, Gaikwad SM, Dubois W, Gyabaah-Kessie N, Zhang S, Gorjifard S, Phyo Z, Andres M, Hughitt VK, Simpson RM, Miller MA, Girvin AT, Taylor A, Williams D, D'Antonio N, Zhang Y, Rajagopalan A, Flietner E, Wilson K, Zhang X, Shinn P, Klumpp-Thomas C, McKnight C, Itkin Z, Chen L, Kazandijian D, Zhang J, Michalowski AM, Simmons JK, Keats J, Thomas CJ, Mock BA. Drug combinations identified by high-throughput screening promote cell cycle transition and upregulate Smad pathways in myeloma. Cancer Lett. 2023 Aug 1;568:216284. doi: 10.1016/j.canlet.2023.216284. Epub 2023 Jun 24. PMID: 37356470; PMCID: PMC10408729.
SEQUENCE No. (e.g., 1, 2, 3, etc.); […] (e.g., Cells, Incubation, Reagent, etc.); VALUE and DESCRIPTION.
1; Cells; 5 uL; white, solid bottom 1536-well Greiner assay plate.
2; Compounds; 23 nL; Kalypsis pin tool (Wako USA) equipped with a 1536-well pin head to transfer to the assay plates.
3; Incubation; 48 hours; 37C incubation.
4; Reagent;5uL; CellTiter Glo (Promega).
5; Detector; 425V; Luminescence; Viewlux PerkinElmer.
NOTES (numbers refer to Sequence numbers above)
1. The cell-based screening methods employed in this study were like those previously published. Briefly, the corresponding myeloma cell lines were screened in 1,536-well plates with 500 cells, 5-uL per well for inhibition of cell viability (assessed by measuring ATP levels with CellTiterGlo).
2. NCATS MIPE 4.0 library of approved and investigational drugs were added using the Kalypsis pin tool. Wells treated with DMSO only for 100% viability and media only cells for 0% viability were used as controls.
3. The assay plates were covered and incubated for 48 hours in a 37C, 5% CO2 incubator with controlled humidity.
4. After 48 hours, CellTilter-GloTM luminescent substrate mix (Promega) reagent was added to the assay plate and plates we incubated for 5 min at room temperature.
5. Signal was measured as median relative luminescence units on a ViewLux (PerkinElmer) multiplate reader.
[1] Heske CM, Davis MI, Baumgart JT, Wilson K, Gormally MV, Chen L, Zhang X, Ceribelli M, Duveau DY, Guha R, Ferrer M, Arnaldez FI, Ji J, Tran HL, Zhang Y, Mendoza A, Helman LJ, Thomas CJ. Matrix Screen Identifies Synergistic Combination of PARP Inhibitors and Nicotinamide Phosphoribosyltransferase (NAMPT) Inhibitors in Ewing Sarcoma. Clin Cancer Res. 2017 Dec 1;23(23):7301-7311. doi: 10.1158/1078-0432.CCR-17-1121. Epub 2017 Sep 12. PMID: 28899971; PMCID: PMC6636827.
Potency means the concentration at half of the fitted maximal effect.

For `CS(=O)(=O)c1cccc(CNc2nc(Nc3ccc4c(c3)CCC(=O)N4)ncc2C(F)(F)F)c1`, which Potency is on record?
The Potency was 4.18 µM (active).

Which Potency does the source give for `O=c1[nH]c(-c2ccc(C(F)(F)F)cc2)nc2c1CSCC2` here?
The Potency was “inactive”.

Which Potency does the source give for `Cn1cnc2c(F)c(Nc3ccc(Br)cc3Cl)c(C(=O)NOCCO)cc21` here?
The Potency was 5.26 µM (active).

With `C[C@]1(c2nc3c(C(N)=O)cccc3[nH]2)CCCN1` as the compound, how does the Potency read?
Its Potency is “inactive”.

For `COc1cc2c(cc1OC)CN(CCc1ccc(NC(=O)c3cccc4c(=O)c5cccc(OC)c5[nH]c34)cc1)CC2`, which Potency is on record?
Its Potency is “inactive”.

Which Potency does the source give for `O=C1CCc2cc(OCCCCc3nnnn3C3CCCCC3)ccc2N1` here?
The Potency was “inactive”.

With `O=C(O)[C@@H](c1ccc(OCc2ccc3ccccc3n2)cc1)C1CCCC1` as the compound, how does the Potency read?
The Potency was “inactive”.

Which Potency does the source give for `CCCC(CCC)C(=O)O` here?
Its Potency is “inactive”.

For `Cc1cccc(-c2[nH]c(C(C)(C)C)nc2-c2ccc3nccnc3c2)n1`, which Potency is on record?
The Potency was 4.69 µM (active).

For `C[C@]12CC[C@H](O)CC1=CC[C@@H]1[C@H]2CC[C@]2(C)C(c3cccnc3)=CC[C@H]12`, which Potency is on record?
Its Potency is “inactive”.

For `Cc1c(CCOc2ccc(C(=O)O)cc2)c2cc(Cl)ccc2n1C(c1ccccc1)c1ccccc1`, which Potency is on record?
Its Potency is “inactive”.

Which Potency does the source give for `CC(C[N+](C)(C)C)OC(N)=O` (stereo not given) here?
The Potency was “inactive”.

For `CC(=O)NC(C)c1ccc(Oc2ccc(OC(C)C)cc2)cc1` (stereo not given), which Potency is on record?
The Potency was 2.64 µM (active).

For `CNC(=O)c1ccc(N2C(=S)N(c3ccc(C#N)c(C(F)(F)F)c3)C(=O)C2(C)C)cc1F`, which Potency is on record?
Its Potency is 9.35 µM (active).

Which Potency does the source give for `CC(c1cc2ccccc2s1)N(O)C(N)=O` (stereo not given) here?
Its Potency is “inactive”.

For `CO[C@@H]1[C@H](N(C)C(=O)c2ccccc2)C[C@H]2O[C@]1(C)n1c3ccccc3c3c4c(c5c6ccccc6n2c5c31)C(=O)NC4`, which Potency is on record?
The Potency was 2.35 µM (active).

For `Cc1c(CN2CCN(C(=O)C(C)C)CC2)sc2c(N3CCOCC3)nc(-c3cnc(N)nc3)nc12`, which Potency is on record?
The Potency was 0.059 µM (active).

With `CN(C)c1ccc(Nc2nc(N)n(C(=O)c3c(F)cccc3F)n2)cc1` as the compound, how does the Potency read?
The Potency was 11.8 µM (active).

With `CC(C)(C)OC(=O)CN(Cc1ccc(Cl)cc1)Cc1ccc([N+](=O)[O-])s1` as the compound, how does the Potency read?
Its Potency is “inactive”.

With `CC1(C)CNc2cc(NC(=O)c3cccnc3NCc3ccncc3)ccc21` as the compound, how does the Potency read?
Its Potency is “inactive”.

For `S=C(NCc1ccc2c(c1)OCO2)N1CCN(c2ncnc3c2oc2ccccc23)CC1`, which Potency is on record?
Its Potency is 1.36 µM (active).

Which Potency does the source give for `CC(C)OC(=O)C1=CN(C(=O)c2ccc(F)c(F)c2)CC(C)(C)c2c1[nH]c1ccccc21` here?
The Potency was “inactive”.

With `COc1ccc(-c2ccc3c(N4CCOCC4)nc(N4C[C@@H](C)O[C@@H](C)C4)nc3n2)cc1CO` as the compound, how does the Potency read?
The Potency was 0.209 µM (active).

Which Potency does the source give for `O=C1[C@H](Cc2ccc(O)cc2)N2C(=O)CCN(C(=O)NCc3ccccc3)[C@H]2CN1Cc1cccc2ccccc12` here?
The Potency was “inactive”.

With `c1ccc([C@H]2CN3CCSC3=N2)cc1` as the compound, how does the Potency read?
The Potency was “inactive”.

For `CCCS(=O)(=O)Nc1ccc(F)c(C(=O)c2c[nH]c3ncc(Cl)cc23)c1F`, which Potency is on record?
Its Potency is 16.6 µM (active).

With `CC(C)NCC(O)COc1ccc(COCCOC(C)C)cc1` (stereo not given) as the compound, how does the Potency read?
The Potency was “inactive”.

With `Cc1ccc(NC(=O)c2cccc(C(C)(C)C#N)c2)cc1Nc1ccc2ncn(C)c(=O)c2c1` as the compound, how does the Potency read?
The Potency was 2.35 µM (active).

Which Potency does the source give for `COCC(=O)NCC=Cc1ccc2ncnc(Nc3ccc(Oc4ccc(C)nc4)c(C)c3)c2c1` here?
The Potency was 8.33 µM (active).

With `Clc1cccc(Cl)c1NC1=NCCN1` as the compound, how does the Potency read?
The Potency was “inactive”.

For `O=C(Nc1cccnc1)N1CCC(Cc2cccc(Oc3ccc(C(F)(F)F)cn3)c2)CC1`, which Potency is on record?
Its Potency is 7.43 µM (active).

Which Potency does the source give for `CCC(C)(C)C(=O)O[C@H]1C[C@@H](C)C=C2C=C[C@H](C)[C@H](CC[C@@H]3C[C@@H](O)CC(=O)O3)[C@H]21` here?
The Potency was 26.4 µM (active).

For `Oc1ccc(C2CNCCc3c2cc(O)c(O)c3Cl)cc1` (stereo not given), which Potency is on record?
The Potency was “inactive”.

With `O=C(C=Cc1ccc(/C=C/C(=O)Nc2ccc(C3=NCCN3)cc2)cc1)Nc1ccc(C2=NCCN2)cc1` as the compound, how does the Potency read?
Its Potency is “inactive”.

For `O=C(Nc1nc2ccccc2n1CCN1CCOCC1)c1cccc([N+](=O)[O-])c1`, which Potency is on record?
Its Potency is 5.26 µM (active).

For `CC(C=CC1=C(C)CCCC1(C)C)=CC=CC(C)=CC(=O)O`, which Potency is on record?
The Potency was “inactive”.

Which Potency does the source give for `CCn1cc(C(=O)O)c(=O)c2cc(F)c(N3CCNC(C)C3)c(F)c21` (stereo not given) here?
Its Potency is “inactive”.

Which Potency does the source give for `Cc1oncc1C(=O)Nc1ccc(C(F)(F)F)cc1` here?
The Potency was “inactive”.

Which Potency does the source give for `COc1cc2nccc(Oc3ccc(NC(=O)NC4CC4)c(Cl)c3)c2cc1C(N)=O` here?
Its Potency is 3.72 µM (active).

Which Potency does the source give for `CCc1ccc(CCOc2ccc(CC3SC(=O)NC3=O)cc2)nc1` (stereo not given) here?
Its Potency is “inactive”.

— PubChem BioAssay (NCATS)
